# Assay results reported in PubChem BioAssay (NCATS).
# Records with an inconclusive call do not appear. Calls of active or inactive are those of the source. Calls follow the shape of the dose curve; as a rule, active = well fitted inhibition curve with a large enough effect; inconclusive = small, poorly fitted or top-dose-only effect; inactive = flat fitted curve, though single readings scatter.
# Experiment: P-glycoprotein substrates identified in KB-8-5-11 adenocarcinoma cell line, qHTS therapeutic library screen (AID 1346987); also: nearly all actives have a fitted effect of over 65% in size
# Details: KB-8-5-11 (P-gp overexpressing) viability, CellTiter-Glo, 72 h; series mostly up to 44.5 µM; activity change, negative = cytotoxicity: at the top concentration
# Summary of the method: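 Human cervical adenocarcinoma KB-8-5-11 cells, selected in colchicine to over-express P-gp and assayed without it, were exposed for 72 h to titrated compounds. An ATP-based luminescent viability signal gave AC50.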
# % is scaled to controls: 0 for no effect and ±100 for the full control effect; potency is read from the fitted curve at half-maximal effect.
SMILES,outcome,"activity change, negative = cytotoxicity",Potency
C[C@@]12C[C@]3(O)O[C@H](O1)[C@]1(COC(=O)c4ccccc4)[C@H]3C[C@@]12O[C@@H]1O[C@H](CO)[C@@H](O)[C@H](O)[C@H]1O,inactive [at 17.3 µM],,
C/C(=C\C=C\C(C)C1CCC2(C)C3CCC4C(C)(C)C(=O)CCC45CC35CCC12C)C(=O)O (centres undefined),,8.34% [at 17.3 µM] (inactive),
C/C=C/C=C/C(=O)N1CC[C@]23c4ccccc4N[C@H]4N(C)c5cccc6c5[C@@]42CCN([C@H]6C2OC2(C)C)[C@H]13 (some centres undefined),inactive [at 17.3 µM],,
O=C(O)/C=C/c1ccc(-c2ccc(O)c(C34CC5CC(CC(C5)C3)C4)c2)cc1,,,580 nM (active)
COc1cc(O)c2c(c1)C1=C[C@H](O)[C@@H](O)C[C@]1(C)OC2=O,,1.47% (inactive),
CC[C@]1(O)CC2CN(CCc3c([nH]c4ccccc34)[C@@](C(=O)OC)(c3cc4c(cc3OC)N(C)[C@H]3[C@@](O)(C(=O)OC)[C@H](OC(C)=O)[C@]5(CC)C=CCN6CC[C@]43[C@@H]65)C2)C1 (some centres undefined),,,1030 nM (active)
CC(C)C(C#N)O[C@@H]1O[C@H](CO[C@@H]2O[C@@H](C)[C@H](O)[C@@H](O)[C@H]2O)[C@@H](O)[C@H](O)[C@H]1O (some centres undefined),inactive [at 17.3 µM],,
C[C@@H]1O[C@@H](O[C@H]2[C@H](O)[C@@H](C(=O)O)O[C@@H](O[C@H]3CC[C@@]4(C)C(CC[C@]5(C)C4CC=C4C6CC(C)(C)CC[C@]6(C(=O)O)CC[C@]45C)C3(C)C)[C@@H]2O[C@@H]2OC[C@@H](O)[C@H](O)[C@H]2O)[C@H](O)[C@H](O)[C@H]1O (some centres undefined),inactive [at 9.29 µM],,
Cc1c[nH]c2nccc(Oc3c(F)cc(Nc4cc(Cl)nc(N)n4)cc3F)c12,,,1300 nM (active)
CC(C)(C)CCN1C[C@@H]2C(CNC(=O)c3cc(Cl)cc(Cl)c3)[C@@H]2C1 (some centres undefined),,-23.6% (inactive),
NC1CCC(Nc2cc(-c3cccc(NCc4cccc(F)c4)n3)c(Cl)cn2)CC1 (centres undefined),,,1160 nM (active)
CC1(C)CCCC2(C)C=C(C(=O)O)C(O)CC12 (centres undefined),inactive,,
C=C(C(=O)OC)C1C(O)CC2(C)C(=O)CCC(O)(CO)C2C1O (centres undefined),inactive,,
C=C(C)C1CCC2(C(=O)O)CCC3(C(=O)O)C(CCC4C5(C)CCC(O)C(C)(C(=O)O)C5CCC43C)C12 (centres undefined),inactive [at 17.3 µM],,
C[C@@H]1CC[C@]2(C(=O)O)CC[C@]3(C)C(=CCC4[C@@]5(C)C[C@@H](O)[C@H](O)[C@@](C)(CO)C5CC[C@]43C)C2[C@]1(C)O (some centres undefined),,0.128% [at 17.3 µM] (inactive),
CNCc1ccc(-c2cc(-c3nc(-c4ccc(S(=O)(=O)C(C)C)cc4)cnc3N)on2)cc1,,,1300 nM (active)
CC1(C)CC[C@]2(C(=O)O[C@@H]3O[C@H](CO[C@@H]4O[C@H](CO)[C@@H](O)[C@H](O)[C@H]4O[C@@H]4O[C@H](CO)[C@H](O)[C@H](O)[C@H]4O)[C@@H](O)[C@H](O[C@@H]4O[C@H](CO)[C@@H](O)[C@H](O)[C@H]4O)[C@H]3O)CC[C@]3(C)C(=CCC4[C@@]5(C)CC[C@H](O[C@@H]6OC[C@@H](O)[C@H](O)[C@H]6O)[C@@](C)(C(=O)O)C5CC[C@]43C)[C@@H]2C1 (some centres undefined),inactive [at 9.29 µM],,
O=C(/C=C\c1ccc(O)cc1)N[C@@H](Cc1ccc(O)cc1)C(=O)O,,1.87% (inactive),
CC1=CC(=O)CC(C)(C)C1CCC(C)O[C@@H]1O[C@H](CO[C@@H]2OC[C@@H](O)[C@H](O)[C@H]2O)[C@@H](O)[C@H](O)[C@H]1O (some centres undefined),inactive [at 17.3 µM],,
CN(C)C/C=C/C(=O)Nc1cc2c(Nc3ccc(F)c(Cl)c3)ncnc2cc1OC1CCOC1 (centres undefined),,,14600 nM (active)

SMILES,outcome,"activity change, negative = cytotoxicity",Potency
CNC(=O)c1ccccc1Nc1nc(Nc2ccc3c(c2OC)CCCC(N2CCN(CCO)CC2)C3)ncc1Cl (centres undefined),,,8200 nM (active)
CC1CC2OC3(OC2C(C)(C)O)C1C1(C)CCC24CC25CCC(O[C@@H]2OC[C@@H](O)[C@H](O)[C@H]2O)C(C)(C)C5CC=C4C1(C)C3O (some centres undefined),inactive [at 17.3 µM],,
OC[C@H]1O[C@@H](O[C@H]2[C@H](OCc3ccccc3)O[C@H](CO[C@@H]3OC[C@@H](O)[C@H](O)[C@H]3O)[C@@H](O)[C@@H]2O)[C@H](O)[C@@H](O)[C@@H]1O,,1.87% [at 17.3 µM] (inactive),
CC(C)=CCC/C(C)=C/Cc1ccc(O)c(C2OC(=O)c3cc(C(=O)O)cc(O)c32)c1O (centres undefined),,-1.65% [at 17.3 µM] (inactive),
C(#Cc1nc2ncccc2nc1OCCN1CCCC1)c1ccccc1,,,6510 nM (active)
CC(Oc1cc(-n2cnc3ccc(CN4CCN(C)CC4)cc32)sc1C(N)=O)c1ccccc1C(F)(F)F (centres undefined),,,2590 nM (active)
O=[N+]([O-])c1cccc2[nH]c(CNc3nc(N4CCOCC4)nc4c3ncn4-c3ccsc3)nc12,,,103 nM (active)
C=C1CCC2C(C)(C(=O)O)CCCC2(C)C1CCC(C)CC(=O)O (centres undefined),,-3.83% (inactive),
CN(C)CCn1cc(S(=O)(=O)c2cccc(F)c2)c2cccnc21,,-17.9% (inactive),
O=C(NCc1ccc(S(=O)(=O)c2cc(F)cc(F)c2)cc1)c1ccc2nccn2c1,,,18.4 nM (active)
C[C@@H]1O[C@@H](O[C@H]2[C@H](O[C@H]3[C@H](O[C@H]4CC[C@@]5(C)C(CC[C@]6(C)C5CC=C5[C@@H]7CC(C)(C)C[C@@H](O)[C@]7(C)CC[C@]56C)[C@@]4(C)CO)O[C@H](C(=O)O)[C@@H](O)[C@@H]3O)OC[C@H](O)[C@@H]2O)[C@H](O)[C@H](O)[C@H]1O (some centres undefined),,3.08% [at 9.29 µM] (inactive),
CC1OC2OC(=O)C3(C)CC4=C(CO)C5=C(CC(=O)C4(C)C(C1=O)C23)C(C)(C)OC(=O)C5 (centres undefined),,-11% [at 17.3 µM] (inactive),
CC(C)CN(C[C@@H](O)[C@H](Cc1ccccc1)NC(=O)O[C@@H]1CO[C@H]2OCC[C@H]21)S(=O)(=O)c1ccc(N)cc1,,-1.58% (inactive),
CCN(CC)Cc1ccc(C(=O)N(CCc2ccccc2OC)[C@@H]2CCNC2)cc1,,6.96% [at 17.3 µM] (inactive),
CN(C)c1nc(NC2CCC(NC(=O)c3ccc(F)c(F)c3)CC2)nc2ccccc12 (centres undefined),,,20600 nM (active)
CC/C=C/CC1=C(CCCCC(CCC(=O)O)OC(C)=O)CCC1=O (centres undefined),,-17.4% (inactive),
O=C(/C=C\n1cnc(-c2cc(C(F)(F)F)cc(C(F)(F)F)c2)n1)N1CC(F)(F)C1,,,461 nM (active)
O=S(=O)(Nc1ccccn1)c1ccc(N=Cc2c(O)[nH]c3ccc4ncsc4c23)cc1,inactive [at 9.29 µM],,
C[C@]12C[C@@H](O)[C@@H]3C[C@@]1(O[C@@H]1O[C@H](CO)[C@@H](O)[C@H](O)[C@H]1O)[C@]3(COC(=O)c1ccccc1)C(=O)O2,inactive [at 17.3 µM],,
